# Measurements as given in PubChem BioAssay AID1845226 (National Center for Advancing Translational Sciences (NCATS), 2023).
# Inconclusive results are not listed. Active and inactive are the calls of the source. Calls come from the whole dose curve; as a rule, active = well fitted inhibition curve with a large enough effect; inconclusive = small, poorly fitted or top-dose-only effect; inactive = no such curve, though single readings can be large or run the other way.
# Experiment: Confirmatory fluorescence-based thiol-reactive (MSTI) qHTS assay for identification of artifact compounds
# Conditions: MSTI thiol-reactivity probe, 1 h; series mostly up to 39.2 µM; activity change, negative = inhibition: at the top concentration
# Outline: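 Thiol reactivity read as MSTI fluorescence (Ex/Em 525/598 nm) after 1 h at room temperature in PBS pH 7.4 with 2% DMSO, MSTI 4 uM. Data normalised to Acetyl-MSTI and MSTI control wells, 4-parameter Hill fit.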
# Potency is the fitted concentration of half-maximal effect.
Structure (SMILES),"activity change, negative = inhibition",Potency
Cc1cc(C)cc(NC(=O)CSc2oc(-c3cccs3)nc2S(=O)(=O)c2ccccc2)c1,195% (inactive),
O=C(COc1ccccc1Cl)NCC1(N2CCOCC2)CCCCC1,34.9% (inactive),
CCCCn1c(-c2ccc(C)cc2)c(C)n2c3c(=O)n(C)c(=O)n(C)c3nc12,-26% (inactive),
CCOc1ccc(CCNC(=O)c2ccc3c(c2)nc2n3CCOC2)cc1OCC,109% (inactive),
Cc1ccccc1C(=O)N1CCc2cc(-c3nc(NC(=O)Cc4ccccc4)sc3C)ccc21,83.2% (inactive),
O=c1cc(-c2cc(O)c(O)c(O)c2)oc2cc(O)cc(O)c12,,12.2 µM (active)
Cc1cc(C(=O)N2CCN(c3cccc(Cl)c3)CC2)c2c(C)nn(-c3ccccc3Cl)c2n1,11.2% (inactive),
CC(C)C(=O)OC1=CN(Cc2ccccc2)S(=O)(=O)c2ccccc21,34.1% (inactive),
O=C(Nc1ccc2oc(-c3cccc4c(Br)cccc34)nc2c1)c1cccnc1,32.8% [at 78.4 µM] (inactive),
COc1ccc(-c2oc3cc(O[C@@H]4OC(CO)C(O)C(O)C4O)c(OC)c(O)c3c(=O)c2OC)cc1O (stereo partly specified),-48.7% (inactive),
CCOC(=O)CN(Cc1ccccc1)C(C(=O)NC1CCCCC1)c1ccc(C)cc1 (stereo unspecified),-13.9% (inactive),
Cc1nn(C(=O)COc2ccccc2Br)c(C)c1Sc1ccccc1,72.4% (inactive),
COc1ccc(-c2cc3ccc(O)c(CN4CCOCC4)c3oc2=O)cc1OC,-13.7% (inactive),
CC1CC(C)CN(c2oc(-c3ccc(OCc4ccc(Cl)cc4)cc3)nc2C#N)C1 (stereo unspecified),0.0837% (inactive),
O=C1c2ccccc2C(=O)c2c(O)c(O)cc(O)c21,,0.612 µM (active)
O=C(Cn1cc(SCc2ccccc2F)c2ccccc21)N1CCCCC1,13.1% (inactive),
